The values below come from PubChem BioAssay (Tox21).

The nature of experiment [1]: Nuclear factor erythroid 2-related factor 2/antioxidant responsive element (Nrf2/ARE) small molecule agonists: qHTS cell viability counter screen in human keratinocytes (AID 1919968; active = well fitted cell-killing curve with a large enough effect in the repeat runs; note: nearly all actives have a fitted effect of over 55% in size). The method in brief:
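HaCaT ARE reporter line, 1,500 cells/well; 5 h settle, 37 C/5% CO2; cpd in DMSO pinned; 23 h exposure; CellTiter-Fluor, 1 h; fluorescence.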
Background: In qHTS, concentration-response curves come from the screen itself.

Experiment [2] in a line: Nuclear factor erythroid 2-related factor 2/antioxidant responsive element (Nrf2/ARE) small molecule agonists: luciferase reporter gene qHTS assay in human keratinocytes (AID 1919969; note: nearly all actives have a fitted effect of over 35% in size; note: potency is the fitted concentration of half-maximal effect). (In general: Reporter assays use an easily measured gene product as a stand-in for the process of interest.)
For experiment [3], the target named is Gonadotropin-releasing hormone receptor (Homo sapiens) (UniProt P30968). The experiment is described as follows: Human gonadotropin-releasing hormone receptor (GnRHR) small molecule agonists, calcium flux assay in GnRHR-HEK293 cells (AID 1920063). Note: nearly all actives have a fitted effect of over 35% in size. In short, it runs like this:
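GnRHR-HEK293, 1500 cells/well, 18 h 37 C/5% CO2; Ca dye 1 h 37 C; cpd pinned (DMSO), agonist mode; kinetic FL 480/540, 3 min, 1 s reads; 15 conc, n=3.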
For orientation: A change in cytosolic calcium serves as a functional read-out for many receptors and channels.

A short description of experiment [4]: G protein-coupled receptor (GPCR) small molecule agonists, calcium flux assay: HEK293 wild type cell line counter screen (AID 1920065). In short, it runs like this: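 Kinetic fluorescence at Ex/Em 480/540, recorded every second over 3 min, served as the read-out after compound addition. Each compound was tested at 15 concentrations in triplicate on cells pre-loaded with calcium dye for 1 h.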

Experiment [5] can be described thus: p53 small molecule agonists, cell-based qHTS assay with human liver microsomes (AID 1963577).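 Note: p53 response element beta-lactamase reporter cells with liver microsomes plus NADPH.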 In short, it runs like this:
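Reporter activation was measured by LiveBLAzer fluorescence intensity in p53RE-bla cells, which had been exposed to compounds for 16 h at 37 C alongside 0.5 mg/mL human liver microsomes and 0.5 mg/mL NADPH (final concentrations).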

Experiment [6] can be described thus: p53 small molecule agonists, cell-based qHTS assay with rat liver microsomes (AID 1963578). In short, it runs like this:
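Compound in DMSO added to p53RE-bla cells 5 h post-plating; rat microsomes/NADPH 0.5 mg/mL final; 16 h, 37 C; LiveBLAzer 2 h RT.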

Experiment [7] in a line: p53 small molecule agonists, cell-based qHTS assay: qHTS cell viability counter screen (AID 1963581). Note: nearly all actives have a fitted effect of over 45% in size. The method in brief: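 HCT-116 p53RE-bla cells, 4,000/well, plated 5 h before compound pin transfer; 16 h at 37 C; bla substrate 2 h RT; then CellTiter-Glo, 30 min RT, luminescence.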
A short description of experiment [8]: p53 small molecule agonists, cell-based qHTS assay (AID 1963582; active = well fitted activation curve with a large enough effect in the signal ratio in the repeat runs, not every such curve was filed as active; the % refers to the signal ratio). The method in brief: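 Reporter line: p53RE-bla. Pre-incubation 5 h, 37 C, 5% CO2; compound (DMSO, pin tool) 16 h, 37 C; B/G FRET substrate 2 h RT; fluorescence intensity read.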
Experiment [9] deals with 5-hydroxytryptamine receptor 2A (Homo sapiens) (UniProt P28223). In words: 5-hydroxytryptamine receptor 2A (HTR2A) small molecule antagonists, cell-based qHTS assay (AID 1963586). Note: nearly all actives have a fitted effect of over 45% in size. Note: potency is the fitted concentration of half-maximal effect. The method in brief:
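Antagonist-mode intracellular calcium assay: DOI (4 nM) added after 5 min compound pre-incubation at room temperature to dye-loaded HTR2A-CHO cells. Fluorescence followed for 3 min, sampled every second.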

The target is the same in experiment [10]. In words: 5-hydroxytryptamine receptor 2A (HTR2A) small molecule agonists, cell-based qHTS assay (AID 1963587). Note: nearly all actives have a fitted effect of over 30% in size. Note: potency is the fitted concentration of half-maximal effect. The method in brief:
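Kinetic calcium-flux fluorescence (2 min, 1 sec intervals) after compound addition in agonist mode. HTR2A-CHO cells were cultured 18 h, then dye-loaded 1 h at 37 C.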

The target in experiment [11] is Muscarinic acetylcholine receptor M1 (Homo sapiens) (UniProt P11229). The experiment is described as follows: Cholinergic receptor muscarinic 1 (CHRM1) small molecule antagonists, cell-based qHTS assay (AID 1963588). Note: nearly all actives have a fitted effect of over 40% in size. In short, it runs like this:
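CHRM1-CHO calcium-flux assay, antagonist mode. Cells were seeded 18 h, dye-loaded 1 h at 37 C and given compound for 5 min at RT, then acetylcholine was added at 50nM. FDSS fluorescence was read 3 min; 15 concentrations, three runs.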

Experiment [12] has the same target. The experiment is described as follows: Cholinergic receptor muscarinic 1 (CHRM1) small molecule agonists, cell-based qHTS assay (AID 1963589). Note: nearly all actives have a fitted effect of over 35% in size. In short, it runs like this: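 Human M1 in stable CHO line; 18 h plating, 1 h dye load 37 C; cpd added (agonist mode); Ca2+ fluorescence kinetic read, 1 s intervals; 15 conc, 3 runs.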
Experiment [13] is described as follows: cAMP Responsive Elements (CRE) small molecule agonists, cell-based qHTS assay (AID 1963590). The method in brief:
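HEK 293T CRE-bla, 2,000 cells/well, 18 h preincubation 37 C/5% CO2; cpds (DMSO) pinned, 3 h; LiveBLAzer B/G FRET substrate, 2 h RT.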

Experiment [14] can be described thus: cAMP Responsive Elements (CRE) small molecule antagonists, cell-based qHTS assay (AID 1963591; active = well fitted inhibition curve with a large enough effect in the signal ratio in the repeat runs, not every such curve was filed as active; the % refers to the signal ratio). The method in brief: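 Beta-lactamase reporter read by FRET substrate (LiveBLAzer B/G) after 2 h at room temperature. CRE-bla HEK293T cells had received compound plus 0.25 uM (final) NKH477 for 3 h at 37 °C.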
The target in experiment [15] is Beta-2 adrenergic receptor (Homo sapiens) (UniProt P07550). In words: Adrenergic beta2 receptor (ADRB2) small molecule antagonists, cell-based qHTS assay (AID 1963592). Note: series mostly up to about 92 µM; nearly all actives have a fitted effect of over 50% in size. The method in brief:
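Cells (CHO, stable ADRB2 overexpression) incubated 18-20hr at 37C; compounds added from DMSO; agonist mix (1nM isoproterenol, 100uM IBMX, 25uM Ro-20-1724) added; 0.5hr RT; d2-cAMP and anti-cAMP-cryptate added; 1hr RT; 665/615 nm read.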

The target is the same in experiment [16]. The experiment is described as follows: Adrenergic beta2 receptor (ADRB2) small molecule agonists, cell-based qHTS assay (AID 1963593).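 Note: CHO cells stably overexpressing human ADRB2.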 The method in brief:
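CHO cells stably over-expressing ADRB2 were plated overnight at 37C, then dosed with compounds plus a stimulation mix containing 100uM IBMX and 25uM Ro-20-1724 for 0.5hr at room temperature. cAMP was measured by HTRF competition, 1hr.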

The nature of experiment [17]: p53 small molecule agonists, cell-based qHTS assay with rat liver microsomes: qHTS cell viability counter screen (AID 1963580). Note: nearly all actives have a fitted effect of over 45% in size. The method in brief: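 Intracellular ATP, by CellTiter-Glo luminescence, defines viability. HCT-116 p53RE-bla cells, 4,000 per well, were compound-treated in the presence of rat liver microsomes and NADPH for 16 h at 37 C.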
For experiment [18], the target named is D(2) dopamine receptor (Homo sapiens) (UniProt P14416). In words: Dopamine D2 receptor (DRD2) small molecule agonists, cell-based qHTS assay (AID 1963594). Note: nearly all actives have a fitted effect of over 35% in size. The method in brief:
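cAMP accumulation in DRD2-HEK293 cells measured by HTRF after 1 h detection; compounds added 10 min before NKH477 (200nM […]) forskolin-analogue stimulation, 30 min at room temperature, with Ro20-1724 present at 0.1 mM final.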

Experiment [19] has the same target. In words: Dopamine D2 receptor (DRD2) small molecule antagonists, cell-based qHTS assay (AID 1963595; active = well fitted inhibition curve with a large enough effect in the signal ratio in the repeat runs, with a control signal flat; the % refers to the signal ratio). The method in brief: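 DRD2-HEK293; 0.1 mM Ro20-1724; cpd 10 min RT; NKH477 200 nM + quinpirole 12 nM, 30 min RT; HTRF cAMP (cAMP-d2/anti-cAMP cryptate), 665/620 nm ratio after 1 h.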
Experiment [20] in a line: p53 small molecule agonists, cell-based qHTS assay with human liver microsomes: qHTS cell viability counter screen (AID 1963579). Note: nearly all actives have a fitted effect of over 45% in size. The method in brief:
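HLM-supplemented (0.5 mg/mL final) and NADPH-supplemented (0.5 mg/mL final) p53RE-bla cultures, 4,000 cells per well, were dosed with compounds in DMSO for 16 h at 37 C; luminescent ATP detection (CellTiter-Glo, 30 min, room temperature) quantified surviving cells.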

Inconclusive results are not listed. The source made the active and inactive calls. Unless noted, calls come from the whole dose curve.

Sequence of 5-hydroxytryptamine receptor 2A (Homo sapiens) (P28223 whole entry, looked up): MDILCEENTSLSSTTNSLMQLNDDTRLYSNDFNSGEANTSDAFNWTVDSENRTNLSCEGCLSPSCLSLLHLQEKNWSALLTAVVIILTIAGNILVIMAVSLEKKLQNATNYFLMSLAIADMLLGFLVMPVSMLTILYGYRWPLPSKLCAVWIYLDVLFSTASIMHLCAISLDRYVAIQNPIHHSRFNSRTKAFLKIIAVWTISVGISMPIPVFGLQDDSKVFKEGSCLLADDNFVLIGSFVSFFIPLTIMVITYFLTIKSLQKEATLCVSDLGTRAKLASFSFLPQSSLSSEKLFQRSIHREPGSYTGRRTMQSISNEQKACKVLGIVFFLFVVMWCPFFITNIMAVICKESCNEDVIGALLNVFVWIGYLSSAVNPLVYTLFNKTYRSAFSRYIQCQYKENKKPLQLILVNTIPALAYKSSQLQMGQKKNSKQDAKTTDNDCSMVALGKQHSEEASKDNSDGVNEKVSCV
Sequence of Muscarinic acetylcholine receptor M1 (Homo sapiens) (P11229 whole entry, looked up): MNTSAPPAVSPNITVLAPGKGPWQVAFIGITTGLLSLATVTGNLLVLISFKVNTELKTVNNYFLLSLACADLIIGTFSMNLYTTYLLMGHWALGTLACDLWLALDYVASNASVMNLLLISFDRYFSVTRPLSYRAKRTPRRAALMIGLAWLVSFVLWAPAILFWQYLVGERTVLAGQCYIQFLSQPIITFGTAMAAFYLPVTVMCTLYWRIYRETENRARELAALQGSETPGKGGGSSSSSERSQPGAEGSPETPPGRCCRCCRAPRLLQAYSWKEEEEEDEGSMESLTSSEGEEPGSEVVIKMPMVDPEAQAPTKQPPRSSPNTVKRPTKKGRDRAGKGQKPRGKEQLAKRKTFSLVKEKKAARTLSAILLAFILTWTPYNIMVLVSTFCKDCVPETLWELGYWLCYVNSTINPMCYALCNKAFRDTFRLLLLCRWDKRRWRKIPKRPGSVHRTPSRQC
Sequence of D(2) dopamine receptor (Homo sapiens) (P14416 whole entry, looked up): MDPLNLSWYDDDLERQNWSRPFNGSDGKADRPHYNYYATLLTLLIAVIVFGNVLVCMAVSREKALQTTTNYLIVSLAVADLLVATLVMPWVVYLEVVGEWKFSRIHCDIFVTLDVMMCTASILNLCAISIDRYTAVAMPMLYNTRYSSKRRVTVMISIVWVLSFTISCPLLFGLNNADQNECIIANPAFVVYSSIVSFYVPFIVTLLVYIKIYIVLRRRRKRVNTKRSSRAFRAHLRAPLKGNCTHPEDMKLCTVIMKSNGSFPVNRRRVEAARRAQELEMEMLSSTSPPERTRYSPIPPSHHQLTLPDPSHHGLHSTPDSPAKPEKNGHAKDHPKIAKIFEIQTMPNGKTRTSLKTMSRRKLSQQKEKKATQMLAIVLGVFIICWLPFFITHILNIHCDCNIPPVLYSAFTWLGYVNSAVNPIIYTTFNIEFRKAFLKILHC
Sequence of Beta-2 adrenergic receptor (Homo sapiens) (P07550 whole entry, looked up): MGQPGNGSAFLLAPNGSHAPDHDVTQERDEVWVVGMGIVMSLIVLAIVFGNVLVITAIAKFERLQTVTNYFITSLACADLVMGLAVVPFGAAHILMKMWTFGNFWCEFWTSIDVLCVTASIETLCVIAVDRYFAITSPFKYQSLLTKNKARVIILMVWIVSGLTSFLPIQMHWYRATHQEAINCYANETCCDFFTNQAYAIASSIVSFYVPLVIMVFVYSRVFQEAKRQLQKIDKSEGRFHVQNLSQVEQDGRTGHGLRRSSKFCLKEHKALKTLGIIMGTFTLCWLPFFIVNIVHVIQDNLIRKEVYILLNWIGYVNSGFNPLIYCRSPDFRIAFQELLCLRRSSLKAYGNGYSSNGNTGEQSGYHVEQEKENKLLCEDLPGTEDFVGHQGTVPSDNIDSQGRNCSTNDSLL
Sequence of Gonadotropin-releasing hormone receptor (Homo sapiens) (P30968 whole entry, looked up): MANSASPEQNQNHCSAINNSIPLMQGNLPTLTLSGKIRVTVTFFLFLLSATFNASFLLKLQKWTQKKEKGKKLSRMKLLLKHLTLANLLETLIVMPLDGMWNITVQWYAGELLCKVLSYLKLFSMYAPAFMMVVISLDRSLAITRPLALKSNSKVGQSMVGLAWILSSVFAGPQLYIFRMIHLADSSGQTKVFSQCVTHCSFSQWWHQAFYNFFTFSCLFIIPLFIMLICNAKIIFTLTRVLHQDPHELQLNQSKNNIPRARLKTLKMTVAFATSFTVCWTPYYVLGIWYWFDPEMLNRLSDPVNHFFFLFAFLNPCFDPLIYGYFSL

Take `C=CC(=O)OCCCCCCCCCC`: the Potency result in [1], in experiment [2], in experiment [3], in [5], in experiment [6] and in experiment [7] was “inactive” in each case. Besides, the Potency result in [8], in experiment [9], in experiment [10], in experiment [11], in [12] and in experiment [13] was “inactive” in each case. Besides, the Potency result in [14], in experiment [15] and in experiment [16] was “inactive” throughout. The outcome in experiment [4] was inactive.

Regarding `CCCCCCCC/C=C\CCCCCCCC(=O)OC[C@@H](O)[C@H]1OC[C@H](O)[C@H]1O`, the Potency entry in experiment [1], in [2], in experiment [3], in experiment [5], in [6] and in experiment [17] was “inactive” each time. Besides, the Potency result in experiment [8], in [10], in experiment [11], in experiment [12], in experiment [13] and in experiment [14] was “inactive” in each case. In addition, the Potency result in [15] and in [16] was “inactive” each time. For the same compound, the result in experiment [4] was inactive.

On to `Cc1cc(OI)c(C(C)C)cc1-c1cc(C(C)C)c(OI)cc1C`, for which the Potency result in [1], in experiment [2], in experiment [3], in experiment [5], in [6] and in experiment [17] was “inactive” in each case. In addition, the Potency entry in [7], in experiment [8], in experiment [9], in [10], in experiment [11] and in experiment [12] was “inactive” throughout. Also, the Potency result in experiment [13], in [14], in experiment [15], in [16], in experiment [18] and in experiment [19] was “inactive” in each case. For the same compound, the result in experiment [4] was inactive.

Turning to `CC1(C)CC(N)CC(C)(C)N1`, the Potency result in experiment [1], in experiment [2], in experiment [3], in experiment [5], in experiment [6] and in [20] was “inactive” each time. Also, the Potency result in [7], in experiment [8], in experiment [9], in experiment [10], in [11] and in [12] was “inactive” each time. Besides, the Potency entry in [14], in experiment [15] and in experiment [19] was “inactive” in each case. In addition, the result in experiment [4] was inactive.

In the case of `O=C(CCc1ccc(O)cc1)c1c(O)cc(O)cc1O`, the Potency result in [1], in experiment [3], in [5], in experiment [6], in [20] and in [7] was “inactive” each time. Also, the Potency result in experiment [10], in [11], in experiment [12], in experiment [14], in experiment [15] and in experiment [18] was “inactive” throughout. Also, the Potency entry in experiment [19] was “inactive”. The Potency in [2] is 70.1 µM (active); in [9], 38.4 µM (active). For the same compound, the outcome in [4] was inactive.

`CN=C(N)NC(=O)Nc1c(C)cccc1C`: the Potency entry in [1], in [2], in [3], in experiment [5], in experiment [20] and in experiment [17] was “inactive” in each case. For the same compound, the Potency result in experiment [7], in [8], in experiment [11], in experiment [12], in experiment [13] and in experiment [14] was “inactive” each time. Further, the Potency entry in experiment [15], in [18] and in experiment [19] was “inactive” in each case. The outcome in [4] was inactive. In experiment [10], the Potency is 6.74 µM (active).

As to `C(=C/c1ccccc1)/c1ccccc1`, the Potency result in [1], in [2], in experiment [3], in experiment [5], in [6] and in experiment [20] was “inactive” each time. Further, the Potency entry in experiment [17], in experiment [7], in experiment [10], in [11], in [12] and in experiment [13] was “inactive” in each case. Moreover, the Potency entry in experiment [14], in experiment [15], in [16] and in experiment [19] was “inactive” throughout. Also, the result in [4] was inactive.

In the case of `C[C@H](CN1CCCC1)C(=O)c1ccc(C(F)(F)F)cc1`, the Potency result in experiment [1], in [2], in experiment [3], in experiment [5], in experiment [6] and in [17] was “inactive” throughout. Besides, the Potency entry in experiment [7], in experiment [8], in [9], in [10], in experiment [12] and in [13] was “inactive” in each case. Moreover, the Potency result in experiment [15], in experiment [16] and in [19] was “inactive” throughout. Further, in [4], the outcome was inactive.
